Source: PubChem
IDE exosite FP – exo-site inhibitors of human IDE, primary screen, biochemical, fluorescence anisotropy, probe displacement | AID 1259349, 2017 | actives 6.3% (n = 17,000) | purified IDE, FL-6b probe fluorescence polarization; active compounds read low | Insulin-degrading enzyme (Homo sapiens), P14735 | z-score at 20 µM;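 active means z-score of -3 or lower, meaning strong loss of probe binding signal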;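 further: His-tagged human IDE residues 42-1019 made in E. coli with 30 nM FL-6b probe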
Target sequence (P14735 42-1019 limits assumed): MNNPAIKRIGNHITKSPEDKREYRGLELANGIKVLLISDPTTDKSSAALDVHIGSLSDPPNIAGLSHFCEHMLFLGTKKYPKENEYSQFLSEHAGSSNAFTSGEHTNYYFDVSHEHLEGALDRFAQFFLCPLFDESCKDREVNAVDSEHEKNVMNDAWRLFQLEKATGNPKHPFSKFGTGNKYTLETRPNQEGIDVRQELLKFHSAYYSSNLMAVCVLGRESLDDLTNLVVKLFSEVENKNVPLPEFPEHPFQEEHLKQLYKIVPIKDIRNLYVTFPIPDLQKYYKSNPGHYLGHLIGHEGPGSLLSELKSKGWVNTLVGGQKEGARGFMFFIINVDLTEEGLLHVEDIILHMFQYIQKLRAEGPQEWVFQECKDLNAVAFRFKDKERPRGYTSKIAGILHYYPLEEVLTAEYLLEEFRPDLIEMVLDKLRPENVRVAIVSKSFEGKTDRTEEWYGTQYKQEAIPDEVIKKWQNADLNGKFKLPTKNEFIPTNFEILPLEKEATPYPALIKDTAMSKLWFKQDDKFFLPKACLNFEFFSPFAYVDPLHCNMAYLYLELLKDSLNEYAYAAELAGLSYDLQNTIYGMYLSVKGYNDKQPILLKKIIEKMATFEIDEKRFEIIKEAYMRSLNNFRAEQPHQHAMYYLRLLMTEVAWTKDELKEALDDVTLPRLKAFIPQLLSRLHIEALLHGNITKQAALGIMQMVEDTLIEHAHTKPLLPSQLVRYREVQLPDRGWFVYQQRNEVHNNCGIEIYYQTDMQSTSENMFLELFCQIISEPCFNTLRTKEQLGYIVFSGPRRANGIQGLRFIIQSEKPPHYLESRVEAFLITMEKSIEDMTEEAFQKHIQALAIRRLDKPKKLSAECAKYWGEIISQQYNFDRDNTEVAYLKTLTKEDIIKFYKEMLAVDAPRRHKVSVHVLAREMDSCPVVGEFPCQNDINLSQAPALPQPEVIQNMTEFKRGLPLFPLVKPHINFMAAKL
Starred values were filed as active, the others as inactive; ! = not active in a repeat. This is one part of a sample in which hits are shown more often than they occur.

SMILES	IDE exosite FP
CCS(=O)(=O)N1CCCCN2[C@H](CO)[C@@H](c3ccc(-c4ccccc4C)cc3)[C@@H]2C1	-18*
Cc1cccc(-c2ccc([C@@H]3[C@@H](CO)N4CCCCN(CCC(F)(F)F)C[C@H]34)cc2)c1	-2.9
COc1ccc(S(=O)(=O)N2CCCCN3[C@@H](CO)[C@@H](c4ccc(C5=CCCC5)cc4)[C@@H]3C2)cc1	0.89
C/C=C/c1ccc([C@H]2[C@@H](CO)N(C(C)=O)[C@@H]2CN(C(=O)COC)C(C)C)cc1	4.1
COc1cccc(C(=O)Nc2ccc3c(c2)C(=O)N(C)[C@H]2CC[C@H](CC(=O)NCc4ccc(F)cc4)O[C@H]2CO3)c1	-0.35
COc1ccccc1NC(=O)Nc1ccc2c(c1)C(=O)N(C)[C@H]1CC[C@H](CC(=O)Nc3ccc4c(c3)COC4)O[C@@H]1CO2	-0.18
Cc1noc(C)c1NC(=O)Nc1ccc2c(c1)C(=O)N(C)[C@@H]1CC[C@H](CC(=O)N[C@@H]3CCN(Cc4ccccc4)C3)O[C@H]1CO2	0.21
CCC(=O)Nc1ccc2c(c1)OC[C@H](C)N(Cc1ccccc1)C[C@H](C)[C@@H](OC)CN(C)C2=O	2.1
O=C(CC1CC1)N1CC(=O)N2[C@@H](CO)[C@H](c3ccc(C#Cc4cccc(F)c4)cc3)[C@@H]2C1	-1.5
O=C(c1ccccc1)N1CC(=O)N2[C@@H](CO)[C@H](c3ccc(/C=C/c4ccccc4)cc3)[C@@H]2C1	-3.4*
CCCNC(=O)N1CC(=O)N2[C@H](CO)[C@H](c3ccc(-c4ccc(C)cc4)cc3)[C@@H]2C1	-1.4
Cc1cccc(-c2ccc([C@H]3[C@H]4CN(Cc5ccncc5)CCCCN4[C@H]3CO)cc2)c1	-5*
C[C@H](CO)N1C[C@H](C)[C@H](CN(C)C(=O)NC2CCCC2)Oc2cc(-c3cncnc3)ccc2S1(=O)=O	0.66
COc1cccc(-c2ccc(C3[C@@H]4CN(Cc5cccc(F)c5)C[C@H]3N4)cc2)c1 (stereo not given in full)	-1.1
CO[C@H]1CN(C)C(=O)c2cc(NS(C)(=O)=O)ccc2OC[C@@H](C)N(Cc2cncnc2)C[C@H]1C	0.75
C[C@H]1CN([C@@H](C)CO)C(=O)c2cc(-c3cccc(C(=O)N(C)C)c3)cnc2O[C@H]1CN(C)C(=O)Cc1ccccn1	-0.91
N#C[C@@H]1[C@@H](c2ccc(-c3ccccc3F)cc2)[C@H](CO)N1C(=O)C1CCC1	2.1
O=C(C[C@@H]1CC[C@H]2NC[C@H](O)COC[C@@H]2O1)NC1Cc2ccccc2C1	0.95
Cc1noc(C)c1S(=O)(=O)N(C)C[C@H]1OCCCC[C@@H](C)Oc2ccc(NC(=O)CCC(F)(F)F)cc2C(=O)N([C@H](C)CO)C[C@@H]1C	-1.1
COc1cccc(-c2ccc([C@H]3[C@@H](CO)N4CCCCN(S(=O)(=O)c5cn(C)cn5)C[C@@H]34)cc2)c1	0.93
CN1C(=O)c2cc(NC(=O)Cc3cccs3)ccc2OC[C@@H]2O[C@H](CC(=O)NCc3ccc(-c4ccccc4)cc3)CC[C@H]21	0.77
Cc1ccccc1-c1ccc([C@@H]2[C@@H](CO)N3C(=O)CN(C(=O)Nc4ccc(F)cc4)C[C@H]23)cc1	-1.4
CCCN1[C@H](CO)[C@H](c2ccc(C3=CCCCC3)cc2)[C@@H]1CNS(C)(=O)=O	1.3
O=C(CN1CCOCC1)N1CC(=O)N2[C@H](C1)[C@@H](c1ccc(-c3cccc(F)c3)cc1)[C@@H]2CO	-1.5
O=C(Nc1ccccc1)N1CCCCN2[C@H](CO)[C@H](c3ccc(C#Cc4cccnc4)cc3)[C@@H]2C1	-4.2*
SMILES	IDE exosite FP
CN(C[C@H]1[C@@H](c2ccccc2)[C@@H](CO)N1Cc1ccccn1)S(C)(=O)=O	0.34
CCC(=O)N1CCCCN2[C@@H](CO)[C@@H](c3ccc(/C=C/c4ccccc4)cc3)[C@@H]2C1	-1.4
O=C(Nc1ccccc1)N1CCCCN2[C@@H](CO)[C@H](c3ccc(-c4ccccc4F)cc3)[C@@H]2C1	4.3
CCCNC(=O)N1CC(=O)N2[C@@H](CO)[C@H](c3ccc(C#Cc4cccc(OC)c4)cc3)[C@@H]2C1	-2.8
O=C(CN1CCOCC1)N1CCCCN2[C@H](CO)[C@H](c3ccc(C#Cc4ccccc4F)cc3)[C@@H]2C1	-5*
COCC(=O)NC[C@@H]1[C@H](c2ccc(-c3ccccc3)cc2)[C@@H](CO)N1C(C)=O	-0.56
CCCNC(=O)N1CC(=O)N2[C@H](CO)[C@H](c3ccc(-c4ccccc4)cc3)[C@@H]2C1	-2.2
O=C(NC1CCCC1)N1CCCCN2[C@@H](CO)[C@@H](c3ccc(-c4cccnc4)cc3)[C@@H]2C1	-1.8
Cc1ccccc1-c1ccc(C2[C@@H]3CN(Cc4ccc5c(c4)OCO5)C[C@H]2N3)cc1 (stereo not given in full)	-4.3*!
CCN(C[C@@H]1[C@@H](c2ccc(C3=CCCCC3)cc2)[C@@H](CO)N1CC1CC1)C(C)=O	0.85
CN(C)CC#Cc1ccc([C@H]2[C@H]3CN(C(=O)Nc4ccccc4F)CCCCN3[C@H]2CO)cc1	-0.53
COc1ccccc1-c1ccc([C@H]2[C@H]3CN(C(=O)CN4CCOCC4)CCCCN3[C@H]2CO)cc1	-2.6
C[C@H]1CC=CC[C@H](c2ccc(F)cc2)NC(=O)[C@H](Cc2ccccc2)N(C)C(=O)c2ccccc2O1 (mixture of isomers)	0.33
C(=C\c1ccc(C2[C@H]3CNC[C@@H]2N3Cc2cncnc2)cc1)/c1ccccc1 (stereo not given in full)	0.52
COc1ccccc1-c1ccc([C@H]2[C@H](CO)N3CCCCN(S(=O)(=O)c4cn(C)cn4)C[C@@H]23)cc1	0.67
O=C(c1cccnc1)N1CC(=O)N2[C@H](CO)[C@@H](c3ccc(/C=C/c4ccccc4)cc3)[C@@H]2C1	-4.3*
CCC(=O)N1CCCCN2[C@H](C1)[C@H](c1ccc(-c3ccc(F)cc3)cc1)[C@@H]2CO	1.5
COc1ccccc1S(=O)(=O)N1C[C@@H]2N[C@H](C1)C2c1ccc(-c2ccccc2C)cc1 (stereo not given in full)	-7.9*!
COCC#Cc1ccc([C@H]2[C@H](CO)N3CCCCN(C(=O)COC)C[C@@H]23)cc1	3.5
Cc1ccc(-c2ccc([C@H]3[C@@H](CO)N4C(=O)CN(C(=O)Nc5ccc(F)cc5)C[C@H]34)cc2)cc1	1.6
N#C[C@H]1[C@H](c2ccc(C#CC3CCCC3)cc2)[C@@H](CO)N1S(=O)(=O)c1ccccc1	0.46
COc1cccc(-c2ccc([C@@H]3[C@@H](CO)N4CCCCN(S(=O)(=O)c5cccs5)C[C@@H]34)cc2)c1	-3.2*
CCCNC(=O)N[C@H]1C=C[C@@H](CC(=O)N2CCN(C)CC2)O[C@@H]1CO	-0.77
CCC(=O)N1CC(=O)N2[C@H](CO)[C@H](c3ccc(C#CCC(C)C)cc3)[C@@H]2C1	1.4
C[C@H]1CCCCO[C@H](CN(C)S(C)(=O)=O)[C@@H](C)CN([C@@H](C)CO)C(=O)c2cc(NC(=O)NC3CCCCC3)ccc2O1	-0.43
CCCC#Cc1ccc([C@@H]2[C@H]3CN(S(=O)(=O)CC)CCCCN3[C@H]2CO)cc1	-0.062
C[C@@H]1CN([C@@H](C)CO)C(=O)c2cc(Br)cnc2O[C@H]1CN(C)C(=O)Nc1ccc2c(c1)OCO2	-0.89
OC[C@H]1[C@@H](c2ccc(-c3ccccc3)cc2)[C@H]2CN(CCC(F)(F)F)CCCCN21	1.8
Cc1ccccc1-c1ccc([C@H]2[C@H](CO)N3CCCCN(C(=O)CN4CCOCC4)C[C@@H]23)cc1	-3.7*
COc1ccc(-c2ccc([C@H]3[C@H](C#N)N(C(=O)NC4CCCCC4)[C@H]3CO)cc2)cc1	4.5
